Sm TGR block: S. mansoni TGR enzyme inhibition. Q962Y6. purified TGR, DTNB reduction, TNB absorbance 405 nm. Potency, µM (highest dose often 114 µM), inactives show at the highest dose activity change, negative = inhibition, actives largely listed as inhibitors. hit rate 3% among 360,000; active means well fitted inhibition curve with a large enough effect; inconclusive means small, poorly fitted or top-dose-only effect; inactive means no such curve, though single readings can be large or run the other way; further: potency means the concentration at half of the fitted maximal effect; on the % scale 0 is the no-effect control and ±100 the full control effect; nearly all actives have a fitted effect of over 60% in size
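First, TGR (20 nM dispensed) and NADPH were mixed with compound. Second, a 15 min room-temperature incubation followed. Third, further NADPH and then DTNB were added to start the reaction. Finally, TNB absorbance was monitored kinetically.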
FMDV antiviral: foot and mouth disease virus antiviral activity. AID 1159524. FMDV antiviral cell-based qHTS. Potency, µM (titrated, usually from 57.9 µM), without a hit: at the highest dose activity change, negative = inhibition, most hits filed as inhibitors. hit rate 1.2% among 410,000; calls by dose curve; tested in HEK293T cells; further: read-out not given here; potency means the concentration at half of the fitted maximal effect; on the % scale 0 is the no-effect control and ±100 the full control effect; nearly all actives have a fitted effect of over 45% in size
CHX counter-1: counter-screen hit for Shiga toxin inhibitors, cycloheximide; cell reporter, cycloheximide protein synthesis inhibition counterscreen; max response, %; hit rate 12% among 300,000; in the data active means max response mostly above about 13%, no sharp cut-off; inactive means mostly below about 14%; further: read at 38.3 µM for the half of the compounds with a filed dose; 0% is about no effect
Shiga toxin inh: inhibitors of Shiga toxin in Vero cells; Vero cells, Shiga toxin protein synthesis inhibition reporter; inhibition, % at 38.7 µM; hit rate 9.2% among 290,000; in the data active means inhibition mostly above about 28%, no sharp cut-off; inactive means mostly below about 43%; further: 0% is about no effect
CHX counter-2: affects protein synthesis reporter in cycloheximide counter-screen; shares compounds with Shiga toxin inh; Cycloheximide counterscreen, protein synthesis reporter, Shiga toxin assay; Potency, µM (highest dose often 38.3 µM), for the others: top-dose activity (activation), actives largely listed as activators; hit rate 3% among 510; calls by dose curve; further: potency means the concentration at half of the fitted maximal effect; 0% is about no effect
* = called active by the depositor; ? = inconclusive; nt = not tested or not shown; + = active, no number. A selection: hits, their analogues and other compounds. The true share with any hit is near 12%.

SMILES | Sm TGR block | FMDV antiviral | CHX counter-1 | Shiga toxin inh | CHX counter-2
CC(Nc1ccc(-c2nc(-c3ccncc3)no2)cc1[N+](=O)[O-])c1ccccc1 (centres undefined) | -2% | -4% | nt | nt | nt
COc1ccc(C2C(=O)N(C3CCC(C)CC3)CC(=O)N2C2CCCCC2)cc1OC (centres undefined) | 12% | -21% | nt | nt | nt
CC(=O)Nc1cccc(NC(=O)CSc2nc3ccccc3o2)c1 | -1% | -4% | 7 | 25* | -2%
COc1cc(C(C)=O)ccc1OCCCOc1cccc2cccnc12 | 2% | -13% | 2 | 48* | ?
C=C1CCC(O)C/C1=C/C=C1\CCC[C@]2(C)[C@@H]([C@H](C)CCCC(C)C)CC[C@@H]12 (some centres undefined) | nt | nt | 9 | 65* | 0%
CCN1CCN(CCC(=O)Nc2cccc(C)c2)CC1 | -2% | 4% | -1 | -7 | nt
COc1ccc(-c2nc3scc(CCNS(=O)(=O)c4cccc(C(C)=O)c4)n3n2)cc1 | -18% | 34% | nt | nt | nt
CCCN1Cc2cccc(C(=O)Nc3ccc4c(c3)OCO4)c2C1=O | 0% | 8% | -2 | -7 | nt
CC(=O)Nc1cccc2ncccc12 | 6% | -7% | -3 | 41* | -5%
COc1ccc2nc(N3CCCC3)c(C#N)cc2c1 | -1% | 32% | 16 | 22 | nt
Cc1ccn2cc(CNC(=O)c3cccc(C(F)(F)F)c3)nc2c1 | 1% | 6% | nt | nt | nt
COc1cc2ccc(-c3ccc4ccccc4n3)cc2cc1OC | nt | 29% | nt | nt | nt
CCOC(=O)c1cnc2c(-c3cccc(Br)c3)cnn2c1C | 1% | 31% | 6 | + | 2.8µM*
CCOC(=O)/C(C(=O)Nc1ccc(Br)cc1)=C1/NC(C)(C)Cc2ccccc21 | -1% | -1% | 11 | 45* | ?
CC(=O)c1sc(-c2ccccn2)nc1C | 6% | nt | 14 | 32* | 3%
O=C(O)Cc1sc(Nc2ccc(C(=O)O)cc2)nc1-c1ccccc1 | ? | 19% | nt | nt | nt
Cc1nn(-c2ccccc2)c2c1N(CCCC(=O)NC(C)c1ccccc1)C(=O)CS2 (centres undefined) | -5% | 0% | nt | nt | nt
CCC(C)(C)NC(=O)C1CCC(CNS(=O)(=O)c2ccc3c(c2)CC(C)N3C(C)=O)CC1 (centres undefined) | 2% | -20% | nt | nt | nt
COc1ccc(-c2cc3c(=O)n(CC(=O)NCc4ccc(C)cc4)ncn3n2)cc1 | 7% | 0% | 2 | 10 | nt
O=C(Nc1ccccc1)c1ccc(S(=O)(=O)N2CCOCC2)cc1 | -1% | 0% | 5 | 53* | 4%
Cc1cccc(N2CCN(C(=O)Cc3ccc(Br)cc3)CC2)c1C | -25% | -18% | 19 | 66* | ?
O=C(c1ccco1)N1CCN(C(=O)c2cc(-c3ccccn3)nc3ccc(Cl)cc23)CC1 | 7.9µM* | -4% | 5 | 32* | -1%
COc1ccc(Cn2c(C(=O)O)c(CNCCc3cccs3)c3ccc(C)cc32)cc1 | -2% | -4% | nt | nt | nt
Cc1cc(C(=O)COC(=O)c2cccn2C)c(C)n1Cc1ccco1 | ? | ? | 10 | 50* | 0.71µM*
COc1cccc(C(=O)NNC(=O)C2CC(C)=C(C)CC2C(=O)O)c1 (centres undefined) | 1% | -10% | 2 | 37* | -1%
SMILES | Sm TGR block | FMDV antiviral | CHX counter-1 | Shiga toxin inh | CHX counter-2
O=C(c1ccc(CS(=O)(=O)c2ccc(Br)cc2)o1)N1CCN(c2ccc(F)cc2)CC1 | 0% | ? | 8 | -9 | nt
Cc1c(C(=O)N2CCc3ccccc32)cnn1C | -12% | 39% | 6 | 49* | 5%
CSc1cccc(NC(=O)c2c(Cl)cnn2C)c1 | -6% | 34% | 14 | 33* | ?
CCCS(=O)(=O)N1CCCC(C(=O)NCCCOC)C1 (centres undefined) | 0% | 0% | nt | nt | nt
Fc1ccccc1Nc1nc(-c2ccncc2)nc2ccccc12 | -14% | ? | -2 | -10 | nt
Oc1c(C(c2cccc(Cl)c2)N2CCOCC2)sc2nc(-c3ccco3)nn12 (centres undefined) | -1% | -8% | nt | nt | nt
COc1ccc2c(c1)NC(c1cccnc1)=NC(c1ccc(F)cc1)=N2 | 10% | 9% | nt | nt | nt
Nc1ccccc1Oc1ccccc1 | nt | nt | -1 | -5 | nt
O=S(=O)(Nc1cccc2cccnc12)c1ccc(Br)cc1 | nt | nt | -3 | -11 | nt
CCOC(=O)CC(NC(=O)Cn1nnc(-c2ccc(C(F)(F)F)cc2)n1)c1ccc(C)cc1 (centres undefined) | -7% | -19% | nt | nt | nt
Cc1cc(C(=O)NCC2CCC3(CCN(Cc4ccc5ccccc5c4)CC3)O2)n(C)n1 (centres undefined) | nt | -29% | nt | nt | nt
COc1ccc(CNC(=O)C2CCN(c3nc4ccc(C)cc4[nH]3)CC2)cc1 | 0% | -4% | nt | nt | nt
O=C(/C=C/c1ccc(S(=O)(=O)NCc2ccco2)cc1)N1CCN(c2ccccc2)CC1 | -27% | ? | 4 | 66* | 5%
COc1ccc2nc(N3CCN(C(=O)c4ccco4)CC3)sc2c1 | 7% | 11% | nt | nt | nt
O=C(COC(=O)/C=C/c1cccs1)Nc1nc(-c2ccccc2)cs1 | 22µM* | 7% | 3 | 46* | 5%
COc1ccc(C(=O)N/N=C/C(C)c2ccccc2)cc1OC (centres undefined) | 4% | -5% | 9 | 27 | nt
O=C(CCn1cnnn1)Nc1ccccc1 | 15% | 3% | 9 | 22* | -3%
Nc1ccc2nn(-c3cccc4ccccc34)nc2c1 | 4% | -26% | 2 | 49* | 3%
COc1ccc(C(=O)Nc2cccc3nc(C)ccc23)cc1OC | ? | -6% | 10 | 24* | 1%
Cc1csc(SCC(=O)Nc2ncc(Cl)c(C)c2Cl)n1 | -4% | 18% | 9 | 21* | 1%
O=C(Cn1nc(C(=O)O)c2ccccc2c1=O)Nc1nc(-c2ccccc2)cs1 | -10% | 29% | 6 | 40* | ?
CC(=O)c1ccc(-c2cccc([C@H]3[C@@H]4C=CC[C@@H](C)[C@@H]4C(=O)N3Cc3ccccc3)c2)cc1 | nt | -3% | 18 | 36* | -1%
Oc1ccc(C2C[C@H]3CC[C@@H]2C3)cc1O (some centres undefined) | 1µM* | -18% | 1 | 34* | 0%
Cc1ccc(CNC(=O)c2cc3c(=O)n(Cc4cccnc4)ccc3nc2C)cc1 | 0% | -16% | nt | nt | nt
Cc1cccc(NC(=O)c2oc3ccc(S(=O)(=O)N(C)C4CCCCC4)cc3c2C)c1C | 0% | -5% | nt | nt | nt
SMILES | Sm TGR block | FMDV antiviral | CHX counter-1 | Shiga toxin inh | CHX counter-2
Cc1cc(C)n(-c2cc(N3CCOCC3)ncn2)n1 | -1% | 2% | -2 | 31* | -4%
CCOc1ccc(S(=O)(=O)Nc2ccc3c(c2)n(C)c(=O)n3C)cc1 | 0% | -16% | -3 | 92* | -1%
COCCn1c(CCC(=O)Nc2ccc(C)c(Cl)c2)nc2cccnc21 | 4% | -24% | nt | nt | nt
Cc1noc(Cn2c(=O)c3ccccc3n(CC(=O)Nc3ccc(F)cc3F)c2=O)n1 | 1% | ? | nt | nt | nt
COc1ccc(CC(=O)NC(C)c2nnc(SCC(=O)Nc3nc(C)cs3)n2C)cc1 (centres undefined) | -2% | 5% | 0 | 30* | -1%
Cc1cnc(NC(=O)c2ccc(-c3nc4ccccc4s3)o2)s1 | -6% | -3% | 11 | 60* | ?
COc1ccc(-c2nnc3sc(-c4ccccc4OC)nn23)cc1 | 0% | 12% | 1 | 87* | -2%
O=C(N/N=C/c1ccccc1C(=O)O)c1ccccc1Br | -1% | 24% | 7 | 38 | nt
